The list is not random: actives were taken first. Their share in the collection is about 3.1%.
GLS inh: qHTS for Inhibitors of Glutaminase (GLS); GLS enzymatic activity, qHTS titration; 0.21% of 410,000 active; AID 624170, 2012; Glutaminase kidney isoform, mitochondrial (Homo sapiens), O94925; Potency, µM (highest dose often 45.5 µM), without a hit: top-dose activity change, negative = inhibition, hits mostly inhibitors; note: potency is the fitted concentration of half-maximal effect
Target sequence (O94925 whole entry, looked up, canonical isoform): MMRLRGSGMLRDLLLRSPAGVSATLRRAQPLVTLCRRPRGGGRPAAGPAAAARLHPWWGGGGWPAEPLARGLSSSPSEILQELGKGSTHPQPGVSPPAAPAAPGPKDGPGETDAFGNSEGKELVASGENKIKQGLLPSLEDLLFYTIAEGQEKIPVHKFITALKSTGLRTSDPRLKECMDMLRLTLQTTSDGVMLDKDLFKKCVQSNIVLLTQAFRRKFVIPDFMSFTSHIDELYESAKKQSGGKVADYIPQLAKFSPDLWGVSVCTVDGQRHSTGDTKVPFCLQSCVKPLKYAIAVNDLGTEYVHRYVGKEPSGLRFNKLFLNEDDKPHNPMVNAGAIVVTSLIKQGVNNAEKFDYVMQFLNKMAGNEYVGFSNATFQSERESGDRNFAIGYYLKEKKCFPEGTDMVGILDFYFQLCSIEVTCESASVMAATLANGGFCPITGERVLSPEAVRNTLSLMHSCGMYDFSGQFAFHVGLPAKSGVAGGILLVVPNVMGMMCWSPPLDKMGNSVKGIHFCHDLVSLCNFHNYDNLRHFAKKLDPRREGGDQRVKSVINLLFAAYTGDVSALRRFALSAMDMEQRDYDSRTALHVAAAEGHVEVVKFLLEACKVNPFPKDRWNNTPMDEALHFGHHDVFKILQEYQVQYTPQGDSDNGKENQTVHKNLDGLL
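Glutamate formation by hKGA was monitored fluorometrically using coupled glutamate oxidase, HRP and Amplex Red. Substrate was added as 1 mM L-glutamine solution; incubation was 30 min at RT after an initial read.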
PLK1 PBD block: qHTS for Inhibitors of PLK1-PDB (polo-like kinase 1 - polo-box domain): Primary Screen; Serine/threonine-protein kinase PLK1 (Homo sapiens), P53350; Plk1 PBD binding of FITC phosphopeptide, fluorescence polarization; Potency, µM, for inactives: max response, negative = inhibition, usual class: inhibitors; 2.8% of 360,000 active; note: potency is the fitted concentration of half-maximal effect; series mostly up to about 57 µM; nearly all actives have a fitted effect of over 65% in size
PI4K2A inh: qHTS for small molecular inhibitors of PI4K2A; purified PI4K2A, ADP-Glo luminescence, 1 h; stronger effect = lower value; activity change, negative = inhibition, % at 76.9 µM; 0.13% of 420,000 active; AID 1346378, 2018; in the data active = activity change below about -50%; inconclusive = mostly about -30% to -49%;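 note: -100% = wells without enzyme as full effect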
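PI4K2A activity was measured by ADP-Glo luminescence: enzyme (4 ug/mL stock) and phosphatidylinositol (1.2 mM stock) in Tris pH 7.5/MgCl2/EGTA/Triton X-100 buffer were reacted with ATP (300 microM stock) for one hour at ambient temperature.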
VDR inhibitor: Inhibitors of the vitamin D receptor (VDR): qHTS. Vitamin D3 receptor (Homo sapiens), P11473. VDR-SRC2-3 peptide fluorescence polarization, 2 h. Potency, µM, for inactives: max response, negative = inhibition, actives largely listed as inhibitors. 0.93% of 400,000 active. AID 504847, 2011; note: potency is the fitted concentration of half-maximal effect
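Reagent solutions, kept cold and dark, are dispensed first; compounds are then pinned in at 23 nl, plates briefly spun, and incubated 2 h at ambient temperature. Inhibition of VDR–SRC2-3 peptide binding is read by fluorescence polarization.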
KAT2A inh: qHTS Assay for Inhibitors of GCN5L2 | 0.21% of 390,000 active | Potency, µM (highest dose often 58.9 µM), without a hit: top-dose activity change, negative = inhibition, most hits filed as inhibitors | GCN5L2 HAT assay, ThioGlo1 CoA-SH fluorescence | Histone acetyltransferase KAT2A (Homo sapiens), Q92830 | AID 504327, 2011; note: potency is the fitted concentration of half-maximal effect
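Preincubate 20nM GCN5L2 with compound 15 min, RT → add 50uM ThioGlo1 + 75uM H3(1-25) + 70uM acetyl-CoA → read fluorescence 0 and 20 min. Primary qHTS; fluorescent artifacts likely.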
Numbers without * were called inactive; [ ] = dose if it differs, or a comment. Unless noted, calls come from the whole dose curve; as a rule, active = well fitted curve in the direction sought with a large enough effect; inconclusive = small, poorly fitted or top-dose-only effect, or another doubt; inactive = no such curve, though single readings can be large; an effect the other way counts as inactive or inconclusive. Unless noted, % is set by controls: 0 for no effect and ±100 for the full control effect.

CCCCCn1nc(-c2ccccc2)c2nc3ccccc3nc21 was read as GLS inh -5%, PLK1 PBD block 21µM*, PI4K2A inh 1, VDR inhibitor -17% and KAT2A inh inconclusive.
For COc1ccc(CCN(Cc2cc3ccc(C)cc3n3nnnc23)C(C)=O)cc1OC the results were GLS inh -17%, PLK1 PBD block 3.4µM*, PI4K2A inh -3, VDR inhibitor 40µM* and KAT2A inh 3%.
Screening CCCSc1ncc(Cl)c(C(=O)Nc2nc3ccc(C)cc3s2)n1 returned GLS inh 6%, PI4K2A inh -1, VDR inhibitor 13% and KAT2A inh 2%.
O=C(O)/C=C/C(=O)NCCCc1ccccc1 was read as GLS inh inconclusive, PLK1 PBD block 27µM*, PI4K2A inh 2, VDR inhibitor -15% and KAT2A inh -8%.
For CC(=O)C(=Cc1ccc(C(=O)O)cc1)C(C)=O the results were GLS inh -10%, PLK1 PBD block -9%, PI4K2A inh 4, VDR inhibitor inconclusive and KAT2A inh -8%.
O=S(=O)(c1ccc2ccccc2c1)N1CCN(c2nc(-c3ccccc3)nc3ccccc23)CC1 was read as VDR inhibitor 3%.
For Brc1cc2c(cc1/C=N/Nc1nc3ccccc3s1)OCO2 the results were GLS inh 14%, PLK1 PBD block -1%, PI4K2A inh -1, VDR inhibitor -16% and KAT2A inh -6%.
For COc1ccccc1NS(=O)(=O)c1cccc(NC(=O)NCCCl)c1 the results were GLS inh -9%, PLK1 PBD block 27µM*, PI4K2A inh -7, VDR inhibitor inconclusive and KAT2A inh -3%.
Screening CC(C)Cn1c(=S)[nH]c2cc(Cl)ccc21 returned GLS inh 29%, PLK1 PBD block 24µM*, PI4K2A inh 2, VDR inhibitor -17% and KAT2A inh -7%.
Screening CC(=O)c1c(C)n(C)c2ccc(OC(=O)c3ccco3)cc12 returned GLS inh 4%, PLK1 PBD block -8%, PI4K2A inh 8, VDR inhibitor -3% and KAT2A inh -5%.
`CC(=O)NC1[C@H]([C@H](O)[C@H](O)CO)OC(C(=O)O)=C[C@H]1N=C(N)N` (some centres undefined) gave GLS inh -10%, VDR inhibitor 3% and KAT2A inh -20%.
For Cn1c(-c2ccccc2)c(C(=O)CCl)c2ccccc21 the results were GLS inh 9%, PLK1 PBD block inconclusive, PI4K2A inh 9, VDR inhibitor 71µM* and KAT2A inh -17%.
Screening FC(F)(F)c1ccccc1NC(=S)Nc1cccc2cnccc12 returned GLS inh 0%, PLK1 PBD block 30µM*, PI4K2A inh -10, VDR inhibitor 4% and KAT2A inh 3%.
`Cc1nc2ccc(NC3=NCCCCC3)cc2s1` gave GLS inh 3%, PLK1 PBD block 30µM*, PI4K2A inh -2, VDR inhibitor inconclusive and KAT2A inh -6%.
For O=C(O)/C(=C\c1cn(-c2ccccc2)nc1-c1ccc(Cl)cc1)NC(=O)c1ccccc1 the results were GLS inh 10%, PLK1 PBD block -15%, PI4K2A inh -4, VDR inhibitor -7% and KAT2A inh -4%.
`Cc1nc2n(c(=O)c1CCN1CCC(c3noc4cc(F)ccc34)CC1)CCC[C@@H]2O` gave GLS inh -3%.
Screening COc1cc(OC)c(C#N)c(S(=O)(=O)Cc2ccccc2)c1 returned GLS inh 8%, PLK1 PBD block -17%, PI4K2A inh 1, VDR inhibitor 4% and KAT2A inh 17%.
Screening Cn1c(SCc2nn[nH]n2)nc2c1c(=O)n(Cc1ccccc1Cl)c(=O)n2C returned GLS inh 11µM*, PLK1 PBD block -8%, PI4K2A inh 10, VDR inhibitor 9% and KAT2A inh -2%.
Screening Cc1cc(NS(=O)(=O)c2ccc(NC(=O)Cc3ccccc3)cc2)no1 returned PI4K2A inh -1.
O=S(=O)(Nc1cccc2ccccc12)c1cccc2ccccc12 was read as VDR inhibitor 9%.
For COCCOC(=O)/C(=C\c1cc(C(C)(C)C)c(O)c(C(C)(C)C)c1)C(C)=O the results were GLS inh 1%, PLK1 PBD block -10%, PI4K2A inh 2, VDR inhibitor 35µM* and KAT2A inh -6%.
For COc1cccc(C2Nc3ccc4ccccc4c3C3=C2C(=O)CC(C)(C)C3)c1OCC(=O)O (centres undefined) the results were GLS inh 13µM*, PLK1 PBD block -6%, PI4K2A inh -2, VDR inhibitor -6% and KAT2A inh -19%.
Screening Cc1cc2nc(/C(C#N)=C/c3ccncc3)[nH]c2cc1C returned GLS inh 14%, PLK1 PBD block 27µM*, PI4K2A inh 3, VDR inhibitor 22µM* and KAT2A inh -9%.
For CCC[C@@H](/C=C/C(=O)OC(C)(C)C)Sc1ccc(C(C)(C)C)cc1 the results were PI4K2A inh 1.
COCC(=O)OCC(=O)c1cc(C)n(-c2ccc(Br)cc2)c1C was read as GLS inh 12%, PLK1 PBD block 17µM*, PI4K2A inh 7, VDR inhibitor -19% and KAT2A inh -6%.
COc1ccc(S[C@]2(C(=O)N3CCOCC3)CC(=O)N(C(=O)C3CC3)[C@@H]2c2ccc(OC)cc2)cc1 was read as PI4K2A inh 5.
For C=CCSc1nc2sc3c(c2c(=O)n1-c1ccccc1)CCN(C)C3 the results were GLS inh -9%, PLK1 PBD block -13%, PI4K2A inh 0, VDR inhibitor 7% and KAT2A inh 5%.
`CN1C/C(=C/c2ccc(B(O)O)cc2)C(=O)/C(=C/c2ccc(B(O)O)cc2)C1` gave VDR inhibitor 4.5µM* and KAT2A inh -18%.
`CCOC(=O)N1CCN(C(=O)/C=C/c2cccc([N+](=O)[O-])c2)CC1` gave GLS inh 5%, PLK1 PBD block 30µM*, PI4K2A inh -1, VDR inhibitor 0% and KAT2A inh -7%.
For Cc1ccc(/C=C/C(=O)c2ccc([N+](=O)[O-])o2)cc1 the results were GLS inh 10%, PLK1 PBD block -28%, PI4K2A inh 1, VDR inhibitor 5.6µM* and KAT2A inh -9%.
O=C(Nc1cnc2ccccc2c1)N1CCOCC1 was read as GLS inh 2%, PLK1 PBD block 27µM*, PI4K2A inh -14, VDR inhibitor 2% and KAT2A inh -3%.
`CC(OC(=O)CC1Sc2ccccc2NC1=O)C(=O)N(C)Cc1ccccc1` (centres undefined) gave GLS inh 6%, PLK1 PBD block 19µM*, PI4K2A inh 0 and VDR inhibitor -13%.

Source: PubChem BioAssay
